In the library only some 7.5% were active in any assay of this set; here they are far more common.
Vaccinia Venus: inhibitors of vaccinia virus (Venus reporter); Vaccinia virus Venus reporter expression, fluorescence; Potency, µM (top dose mostly 36.5 µM), for the others: at the highest dose activity change, negative = inhibition, actives largely listed as inhibitors; 0.46% of 330,000 active; AID 720580; calls by dose curve; tested in A549 cells; note: potency is the fitted concentration of half-maximal effect; nearly all actives have a fitted effect of over 30% in size
HCMV antiviral: human cytomegalovirus inhibition. 4.5% of 410,000 active. activity change, negative = inhibition, % at 57.5 µM. HFF cells, HCMV-luciferase reporter, 72 h; hits give low values; in the data active = activity change below about -60%; inconclusive = no clear call, values can overlap the other calls; inactive = above about -39%
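Screen run at 2 compound doses on HFFs infected with reporter HCMV, MOI 1 PFU/cell. Luciferase activity from cell lysates at 72 h post infection gave inhibition relative to buffer-only and Salinomycin wells.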
FBPA Giardia inh: Giardia lamblia aldolase inhibition; A8B2U2; purified Giardia FBPA; Potency, µM (series often up to 59.6 µM), for inactives: at the top dose activity, negative = inhibition, usual class: inhibitors; 0.71% of 290,000 active; note: potency is the fitted concentration of half-maximal effect; nearly all actives have a fitted effect of over 55% in size
Target sequence (A8B2U2 whole entry, looked up): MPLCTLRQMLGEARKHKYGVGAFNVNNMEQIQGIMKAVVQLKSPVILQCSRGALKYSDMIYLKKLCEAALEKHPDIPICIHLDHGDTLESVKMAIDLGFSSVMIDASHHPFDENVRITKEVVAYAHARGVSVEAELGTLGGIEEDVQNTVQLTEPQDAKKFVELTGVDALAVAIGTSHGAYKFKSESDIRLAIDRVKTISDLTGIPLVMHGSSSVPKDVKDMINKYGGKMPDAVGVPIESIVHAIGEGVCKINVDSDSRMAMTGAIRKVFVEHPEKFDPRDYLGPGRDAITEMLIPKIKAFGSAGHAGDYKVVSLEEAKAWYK
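Giardia FBPA (40 nM reagent) was preincubated 10 min at RT with compound (up to 57.5 uM final), then substrate plus GAPDH/TPI/NAD/arsenate coupling system with diaphorase/resazurin was added; resorufin fluorescence (525/598 nm) was read after 20 min.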
FMDV antiviral: foot and mouth disease virus antiviral activity | FMDV antiviral cell-based qHTS | AID 1159524 | Potency, µM (doses to about 57.9 µM), without a hit: at the top dose activity change, negative = inhibition, actives largely listed as inhibitors | 1.2% of 410,000 active; calls by dose curve; tested in HEK293T cells; note: read-out not given here; potency is the fitted concentration of half-maximal effect; nearly all actives have a fitted effect of over 45% in size
Vaccinia mCherry: vaccinia inhibition (mCherry reporter); Vaccinia virus mCherry reporter infection, fluorescence; Potency, µM (series often up to 36.5 µM), for the others: at the highest dose activity change, negative = inhibition, usual class: inhibitors; 0.63% of 310,000 active; AID 720579; calls by dose curve; tested in A549 cells; note: potency is the fitted concentration of half-maximal effect; nearly all actives have a fitted effect of over 35% in size
HCV inh: inhibitors of hepatitis C virus infection | Huh7.5.1 HCVcc-Cre infection, luciferase reporter, 44 h | 3.4% of 340,000 active | Potency, µM (series often up to 41.8 µM), for the others: at the top dose activity change, negative = inhibition, actives largely listed as inhibitors | AID 651820; note: potency is the fitted concentration of half-maximal effect
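Reporter virus HCVcc-Cre (~0.5 moi) infects cells exposed to compound; seeding density 1,000 cells/well with 4 h settling beforehand. Luminescence, 15 sec read, taken 44 h post-infection following a 15 min RT substrate incubation.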
* hit, by the source's call; i = inactive; ? = inconclusive; nt = not tested or not shown; + = active, no number. Unless noted, calls come from the whole dose curve; as a rule, active = well fitted curve in the direction sought with a large enough effect; inconclusive = small, poorly fitted or top-dose-only effect, or another doubt; inactive = no such curve, though single readings can be large; an effect the other way counts as inactive or inconclusive. % is set by controls: 0 for no effect and ±100 for the full control effect.

SMILES	Vaccinia Venus	HCMV antiviral	FBPA Giardia inh	FMDV antiviral	Vaccinia mCherry	HCV inh
Cc1ccc(CNC(=O)C2CCN(c3nc(C)cc(C)n3)CC2)cc1	-7.0%	0.0	nt	3.7%	-30.0%	53.8%
O=[N+]([O-])c1cccc(CSc2ncnc3ccccc23)c1	nt	-80.6*	-4.1%	-13.3%	nt	-27.0%
NC(=S)N/N=C/c1ccccc1OCCSc1ccc(Cl)cc1	0.316µM*	-69.2*	-2.4%	35.5µM*	0.0891µM*	?
CSc1nccc(-c2cc(Cl)c3c(c2)CC(CNC(=O)c2ccc(C)nc2)O3)n1 (stereo not given)	-0.4%	nt	nt	-20.4%	i	nt
CC(C)(c1ccccc1)c1ccc(OCC2CO2)cc1 (stereo not given)	-8.8%	31.3	6.4%	-16.6%	-7.8%	-1.1%
COc1ccc(OC)c(NC(=O)c2cc(-c3c(C)cc(C)cc3O)n[nH]2)c1	nt	8.5	5.3%	-24.4%	nt	10µM*
COc1ccc(NC(=O)Cn2c(=O)oc3cc(S(=O)(=O)NC4CCCC4)ccc32)cc1OC	0.3%	+	nt	43.5%	4.1%	nt
CCN(c1ccccc1)S(=O)(=O)c1cc(C(=O)NCC(c2ccc(OC)cc2)N(C)C)ccc1C (stereo not given)	nt	-12.6	nt	-8.7%	nt	10µM*
O=S(=O)(Nc1ccc(Br)cc1)c1cccc2nonc12	nt	-29.8	nt	13.8%	nt	10.7%
CC1(C(=O)NS(=O)(=O)C2CC2)CCN(C(=O)c2ccc(F)cc2Cl)C1 (stereo not given)	3.0%	-39.1	nt	-18.9%	14.6%	nt
Oc1c(C(c2ccccc2)N2CCC3(CC2)OCCO3)sc2nc(-c3ccco3)nn12 (stereo not given)	-5.8%	13.6	nt	11.5%	-10.8%	nt
FC(F)(F)c1ccc(CN2C[C@@H]3C(c4ccc(Cl)nc4)C4(c5cccnc5)CC3(C4)[C@H]2c2ccccc2)cc1 (stereo not given in full)	?	-67.4*	-9.3%	?	?	-7.6%
COc1cccc2c1C(=N)c1c(O)c3c(c(O)c1C2=O)CC(O)(C(C)=O)CC3OC1CC(N)C(O)C(C)O1 (stereo not given)	?	nt	nt	?	150.3%	?
Cc1ccc[n+](CC(=O)/C=C2\N(C)c3ccccc3C2(C)C)c1	-27.0%	-97.5*	0.5%	?	?	-4.3%
O=C(NC(=S)Nc1ccc(CN2CCOCC2)cc1)c1cc2ccccc2o1	nt	-70.2*	-6.7%	8.8%	nt	-8.7%
C=C1C(=O)[C@]23C[C@H]1CCC2[C@@]1(C)C(C[C@@H]3O)[C@](C)(C(=O)OC)CC[C@@H]1O (stereo not given in full)	?	-101.9*	nt	20µM*	8.91µM*	nt
COc1ccc2sc(-c3ccc(S(C)(=O)=O)cc3)c(C#CCO)c2c1	?	?	nt	?	10µM*	?
Cc1cc(N2CCN(C)CC2)nc2ccc(NC(=S)NCCCN3CCc4ccccc4C3)cc12	-27.3%	-2.7	-24.2%	-12.0%	-26.0%	11.2µM*
N#Cc1cccc(C(=O)C(=O)N2CCN(C(=O)OCc3ccccc3)CC2)c1	-7.6%	8.9	nt	-17.3%	i	nt
COc1ccc(S(=O)(=O)Oc2ccc3ccccc3c2)cc1	-26.0%	-19.8	-0.9%	-5.9%	?	?
CCNS(=O)(=O)c1ccc(NC(=O)Nc2cc(C)ccc2OC)cc1	-15.0%	-15.1	-8.4%	5.1%	i	12.6µM*
CN(C)c1ccc(C(=O)Nc2ccc(O)c3c(=O)cc(-c4ccccc4Cl)oc23)cc1	-2.6%	-15.5	0.4%	-11.1%	i	31.6µM*
CCn1cc(CN2CCOc3ccc(C(O)C4CCCCC4)cc3C2)c(C)n1 (stereo not given)	-7.2%	nt	nt	-20.5%	-9.2%	nt
Clc1ccccc1CN(Cc1ccco1)Cc1nnnn1C1CCCC1	nt	10.2	-17.4%	-27.1%	nt	10µM*
COc1ccc(-c2csc3ncnc(Nc4ccc(O)cc4)c23)cc1	nt	?	-10.7%	-26.9%	nt	?
CC(C)CCCCCCCCc1cccc(O)c1C(=O)O	nt	8.3	nt	nt	nt	nt
COc1ccccc1-c1cc2c(Nc3ccc4c(c3)OCCO4)nccc2n1C	nt	-70.1*	nt	nt	nt	nt
CC(=O)OC[C@H]1O[C@@H](O[C@H]2C[C@]3(C)C(C[C@@H](O)C4C([C@]5(C)CC[C@@H](C(C)(C)O)O5)CC[C@]43C)[C@@]3(C)CC[C@H](O)C(C)(C)C23)[C@H](O[C@@H]2O[C@@H](C)[C@H](O)[C@@H](O)[C@H]2O)[C@@H](O)[C@@H]1O (stereo not given in full)	0.7%	2.6	nt	-16.0%	i	3.1%

From PubChem
